In the library only some 4.7% were active in any assay of this set; here they are far more common.
TRHR ag = activates the human TRH receptor; TRHR cells, calcium flux fluo-8, FDSS agonist mode; activation, % at 2 µM; P34981; AID 493084; hit rate 0.18% among 360,000
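TRHR-expressing cells, plated overnight in medium with 10% serum, were loaded with fluo-8 calcium dye at room temperature. After a 10 s baseline, library compound was pin-added and calcium release was recorded kinetically (ex 480/em 530) as agonist response.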
TRHR enhancer = TRH receptor (human) allosteric enhancement; AID 493056; TRHR cells, fluo-8 calcium fluorescence, EC20 TRH enhancement; hit rate 0.66% among 360,000; enhancement, % at 2 µM; P34981; in the data active = enhancement above about 30%
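Enhancer read-out: after compound pinning and an initial kinetic agonist-mode read, an EC20 of TRH (10 nM final) was injected and fluo-8 calcium signal (Ex 480/Em 530) followed at 1 s/cycle for 100 cycles in TRHR-expressing cells.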
D1 PAM = potentiators of human D1 dopamine receptor. P21728. HEK293 TREx D1 cells, calcium flux, dopamine EC20 potentiation. potentiation, % at 10 µM. hit rate 0.036% among 360,000. AID 504651; in the data active = potentiation above about 30%
Target sequence (P21728 whole entry, looked up): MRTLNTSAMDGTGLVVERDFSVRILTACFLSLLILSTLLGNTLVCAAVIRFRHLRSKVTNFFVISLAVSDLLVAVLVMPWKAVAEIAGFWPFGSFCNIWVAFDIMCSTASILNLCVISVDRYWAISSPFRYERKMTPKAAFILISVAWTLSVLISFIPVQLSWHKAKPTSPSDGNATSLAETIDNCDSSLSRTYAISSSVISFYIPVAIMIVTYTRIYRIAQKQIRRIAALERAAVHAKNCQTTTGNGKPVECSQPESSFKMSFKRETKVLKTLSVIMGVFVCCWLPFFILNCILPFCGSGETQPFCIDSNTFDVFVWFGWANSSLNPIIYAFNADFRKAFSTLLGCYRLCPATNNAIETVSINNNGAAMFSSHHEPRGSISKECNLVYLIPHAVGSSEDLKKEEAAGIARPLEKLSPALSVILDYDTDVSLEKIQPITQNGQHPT
D1 agonist = agonists of human D1 dopamine receptor. activation, % at 2 µM. HEK293 T-REx D1 cells, calcium flux, agonist mode. hit rate 1% among 360,000. P21728. AID 504660
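Tetracycline-induced HEK293 TREx D1 cells, force-coupled to calcium signalling, were dye-loaded with a no-wash calcium kit. Compound was pin-added after a 10 s baseline. Fluorescence was read kinetically at 1 cycle/s for 180 s, with calcium rises flagged as agonism.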
D1 antag = human D1 dopamine receptor antagonism; P21728; HEK293 TREx D1 cells, calcium flux, dopamine EC80; hits give low values; activity change, negative = inhibition, % at 10 µM; hit rate 3.2% among 360,000; AID 504652; in the data active = activity change below about -30%
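Tetracycline-induced HEK293 Trex D1 cells, force-coupled to calcium, dye-loaded; compounds added and read 180 s, then EC80 dopamine added and calcium flux tracked kinetically another 180 s.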
Hits are given with their value; 0 = inactive; - = no result given; ! = not confirmed by another sample. Rule as the data show it, unless noted: active = activation above about 30%; inactive = the rest.

SMILES	TRHR ag	TRHR enhancer	D1 PAM	D1 agonist	D1 antag
CSc1ccccc1C(=O)NCCOc1cccc(C)c1	0	0	0	0	-50
COc1ccc(S(=O)(=O)N2CCC(N3CCN(Cc4ccccc4)C(=O)C3=O)CC2)cc1	0	0	0	0	0
CCOC(=O)c1sc(N(Cc2ccccc2)C(=O)CCl)nc1C	0	0	0	0	0
O=C(c1ccc(F)cc1)c1cn(Cc2ccccc2F)c2cc3c(cc2c1=O)OCCO3	0	0	0	0	0
O=C(c1ccc2n[nH]nc2c1)N1CCN(c2ccc(C(F)(F)F)cn2)CC1	0	0	0	0	0
Cc1ccc(CNc2c(C)c(C)nc3nncn23)cc1	0	0	0	0	-45.1
O=C(CCN1CCN(C(c2ccccc2)c2ccccc2)CC1)N/N=C/c1ccc(O)cc1	0	0	0	0	-72.1
Cc1c(N=C2SC(CC(=O)Nc3ccccc3)C(=O)N2CCN2CCOCC2)c(=O)n(-c2ccccc2)n1C (configuration not stated)	0	0	0	0	-51
Cc1cc(-c2ccc(C)c(S(=O)(=O)Nc3cccc(C)n3)c2)on1	0	0	0	0	-44
Cc1cc(O)c(C(=O)c2cnc3c(c2)COc2ccccc2-3)cc1Cl	0	35	0	0	0
O=C(COC(=O)c1ccc(S(=O)(=O)NCc2ccco2)cc1)NCc1ccc(F)cc1	0	0	0	0	-41
Cc1c2cnn(CC(=O)NCc3ccc(F)cc3)c(=O)c2c(C)n1Cc1cccc(Cl)c1	0	0	0	0	0
Cc1nc(N2CCCC2)c2c(C(=O)Nc3cccc(C)c3C)c(C)oc2n1	0	0	0	0	0
CCOC(=O)c1ccc(NC(=O)COc2ccc(S(=O)(=O)NC(C)CC)cc2)cc1 (configuration not stated)	0	0	0	0	-37.8
COc1cccc(N2C(N)=NC(N)=NC2(C)C)c1	0	0	0	0	-54.0
COc1ccc(C(=O)NCCSc2c(C)[nH]c3ccccc23)cc1	0	0	0	0	0
CCOc1cc(N2CCOCC2)c(OCC)cc1NC(=O)C1CCCC1	0	0	0	0	0
O=C1CCC(C(=O)OC(C(=O)Nc2cc(Cl)cc(Cl)c2)c2ccccc2)=NN1 (configuration not stated)	0	0	0	0	0
Cc1ccc2ncccc2c1NS(=O)(=O)c1ccccc1	0	0	0	0	0
Cc1c(C(=O)Nc2ccc(Oc3ccccc3)cc2)sc2nc3n(c(=O)c12)CCC3	0	0	0	0	-51
CC(=O)Nc1cccc(NC(=O)C(=O)NCCc2sc(-c3ccccc3)nc2C)c1	0	0	0	0	-40
Cc1ccc(Cn2c(SCc3ccc(C(=O)NCCc4ccccc4)cc3)nc3ccncc32)cc1	0	0	0	0	0
CSc1cccc(NC(=O)c2cc(S(=O)(=O)N3CCc4ccccc43)cn2C)c1	0	0	0	0	-55.6
OC(c1cc(C(F)(F)F)nc2c(Cl)cc(Cl)cc12)C1CCCCN1 (configuration not stated)	0	0	0	32.4	0
COc1cc(NC(=S)N2CCc3ccccc3C2)cc(OC)c1	0	0	0	0	0
SMILES	TRHR ag	TRHR enhancer	D1 PAM	D1 agonist	D1 antag
CCCc1c(C)nc(N2CCN(c3ccc(F)cc3)CC2)[nH]c1=O	0	0	0	0	-30
CCOc1ccc(-n2c(SCC(=O)Nc3ccc4c(c3)OCCO4)nc3c([nH]c4ccccc43)c2=O)cc1	0	0	0	0	0
CCc1ccc(-n2c(Cc3ccccc3)nnc2SCc2nc(-c3cccs3)no2)cc1	0	0	0	84	-37
Cc1cc(C)n(CCN(C)c2nc3nonc3nc2N2CCCCC2)n1	0	0	0	0	0
O=C(O)Cc1sc(Nc2ccc(Cl)cc2)nc1-c1cccs1	0	0	0	0	0
O=C(Nc1ccccc1)Nc1ccc2nnsc2c1	0	0	0	33	0
COc1cc(NC(=O)c2noc3c2CC(C)CC3)c(OC)cc1Cl (configuration not stated)	0	0	0	0	0
CCc1c(C(=O)N2CCCN(C)CC2)csc1C	0	0	0	0	-31.0
Cc1cc(C)c2c(N)c3cccc(C)c3nc2n1	0	0	0	54.4	0
O=c1c2ccccc2sn1-c1cc(S(=O)(=O)N2CCOCC2)ccc1N1CCCC1	0	0	0	90	0
COc1ccc(Cl)cc1S(=O)(=O)Nc1ncn[nH]1	0	0	0	0	0
Cc1cccc(C)c1NC(=O)c1cccnc1	0	0	0	0	0
COc1ccc(C(=O)N2CCOC2CNC(=O)C(=O)NCc2ccccc2Cl)cc1 (configuration not stated)	0	0	0	0	0
COc1ccc(C(=O)Nc2ccccc2[N+](=O)[O-])cc1S(=O)(=O)N1CCOCC1	0	0	0	0	0
COc1ccc(-c2nc(SCC(=O)NC(C)CCc3ccccc3)n[nH]2)cc1 (configuration not stated)	0	0	0	0	-32.8
COCCCNCCCOc1ccc(C(C)(C)c2ccccc2)cc1	0	0	0	0	0
COCCNC(=O)CN(C(=O)CCC(=O)Nc1ccccn1)c1ccc(C)c(C)c1	0	0	0	0	0
Cc1ccc2c(Sc3ccccc3)c(C(=O)NCc3ccccc3F)[nH]c2c1	0	0	0	0	-43.9
COc1cc(NC(=O)CCS(=O)(=O)c2ccc3c(c2)CC(=O)N3C)cc(OC)c1OC	0	0	0	0	-77
O=C(O)c1cccc(CN2C(=O)c3ccccc3C2=O)c1	0	0	0	0	0
Cc1ccc(S(=O)(=O)CCC(=O)N(C)C2CCCCC2)cc1	0	0	0	0	-42
COc1cccc(CNCc2ccc(OC)cc2OC)c1	0	0	0	0	0
COc1ccc(NC(=O)Cn2nnc(C(=O)NCCc3ccccc3)c2N)cc1	0	0	0	0	0
C=CCc1ccccc1OCC(O)CN1CCN(CCN2C(=O)c3cccc4cccc(c34)C2=O)CC1 (configuration not stated)	0	0	0	0	-69.3
CCOC(=O)[C@H]1[C@H]2COc3ccccc3[C@@H]2N2C(=O)CNC(=O)[C@@]12C	0	0	0	0	0
SMILES	TRHR ag	TRHR enhancer	D1 PAM	D1 agonist	D1 antag
COc1cc(OC)cc(-c2cc3nc(C)c(CCC(=O)Nc4ccccc4OC)c(C)n3n2)c1	0	0	0	0	0
O=C1S/C(=C/c2ccc(N3CCOCC3)o2)C(=O)N1Cc1ccc(F)cc1	35.3	0	0	83.1	0
CN(C)CCCN(C(=O)c1ccc(S(=O)(=O)N2CCCCC2)cc1)c1nc2cc3c(cc2s1)OCO3	0	0	0	33.4	0
CCCCCCSc1nsc(NC(=O)CCC)n1	0	0	0	0	-39.1
O=C(Nc1ccc(F)c(F)c1)c1ccc(=O)n(Cc2ccc(F)cc2)c1	0	0	0	0	0
C=C1Cn2c(nnc2-c2ccc(Cl)cc2)S1	0	0	0	0	-61.1
O=c1[nH]c(-c2ccc(Cl)cc2)nc2c1cnn2-c1ccccc1	0	0	0	0	0
Cc1ccc2oc(=O)c3cnn(CC(=O)NCCC(C)C)c3c2c1	0	0	0	0	-37
COc1ccc(C(=O)Nc2cnc3ccccn3c2=O)cc1	0	0	0	0	-77!

Compound activity: PubChem, National Center for Advancing Translational Sciences (NCATS)
